Source: PubChem BioAssay AID1159580 (chemical genetic matrix, 2015)
About 2,000 (36%) of roughly 5,500 compounds were called active. Inconclusive results (about 18%) are left out. Cut-off read from the data, not from the text of the source: active = normalized growth mostly below about 0.91 (no sharp cut-off); inconclusive = no clear call, values can overlap the other calls; inactive = mostly above about 0.92. The list shows a part of the results.

Assay: chemical genetic growth profiling, strain panel (AID 1159580);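 note: tested at 20 µM; growth read once vehicle control cultures reached saturation at 30 °C; 1 = growth at the plate median or of vehicle wells; lower values mean less growth of the strain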
Details: growth OD
[1] = S. cerevisiae deletion strains, locus YDL101C, strain DUN1, hits give low values
[2] = S. cerevisiae deletion strains, locus YHR030C, strain SLT2, hits give low values

Measured: normalized growth

N#Cc1sccc1Br
active: S. cerevisiae deletion strains, locus YPL241C, strain CIN2, hits give low values 1.32 [resistant]
inactive: S. cerevisiae deletion strains, locus YAL013W, strain DEP1, hits give low values 0.995 | S. cerevisiae deletion strains, locus YBR229C, strain ROT2, hits give low values 0.982 | S. cerevisiae deletion strains, locus YCL061C, strain MRC1, hits give low values 1.02 | [1] 0.967 | S. cerevisiae deletion strains, locus YDL134C, strain PPH21, hits give low values 0.993 | S. cerevisiae deletion strains, locus YDR150W, strain NUM1, hits give low values 1.06 | S. cerevisiae deletion strains, locus YEL061C, strain CIN8, hits give low values 1 | S. cerevisiae deletion strains, locus YGR078C, strain PAC10, hits give low values 0.999 | [2] 0.961 | S. cerevisiae deletion strains, locus YHR087W, strain rtc3, hits give low values 0.986 | S. cerevisiae deletion strains, locus YJR043C, strain POL32, hits give low values 1.01 | S. cerevisiae deletion strains, locus YJR075W, strain HOC1, hits give low values 1.03 | S. cerevisiae deletion strains, locus YLR039C, strain RIC1, hits give low values 1 | S. cerevisiae deletion strains, locus YLR058C, strain SHM2 (second series), hits give low values 0.991 | S. cerevisiae deletion strains, locus YLR085C, strain ARP6, hits give low values 1.1 | S. cerevisiae deletion strains, locus YLR262C, strain YPT6, hits give low values 1 | S. cerevisiae deletion strains, locus YML094W, strain GIM5, hits give low values 0.982 | S. cerevisiae deletion strains, locus YMR219W, strain ESC1, hits give low values 0.991 | S. cerevisiae deletion strains, locus YMR263W, strain SAP30, hits give low values 1.04 | S. cerevisiae deletion strains, locus YNL153C, strain GIM3, hits give low values 1.02 | S. cerevisiae deletion strains, locus YNL298W, strain CLA4 (second series), hits give low values 1.04 | S. cerevisiae deletion strains, locus YNL322C, strain KRE1, hits give low values 0.997 | S. cerevisiae deletion strains, locus YNR030W, strain Alg12, hits give low values 1 | S. cerevisiae deletion strains, locus YPL055C, strain LGE1, hits give low values 1.02 | S. cerevisiae deletion strains, locus YPR135W, strain CTF4, hits give low values 1.04 | S. cerevisiae strains, strain wild type, hits give low values 0.99

O=C(c1cc2c(s1)-c1ccccc1CC2)N1CCN(Cc2ccccc2)CC1
inactive: S. cerevisiae deletion strains, locus YAR019C, strain CDC15, hits give low values 1 | S. cerevisiae deletion strains, locus YBL105C, strain PKC1, hits give low values 1 | S. cerevisiae deletion strains, locus YBR135W, strain CKS1, hits give low values 0.996 | S. cerevisiae deletion strains, locus YBR136W, strain MEC1, hits give low values 0.999 | S. cerevisiae deletion strains, locus YBR160W, strain CDC28, hits give low values 0.998 | S. cerevisiae deletion strains, locus YDL017W, strain CDC7, hits give low values 1 | S. cerevisiae deletion strains, locus YDL028C, strain MPS1, hits give low values 0.999 | [1] 0.999 | S. cerevisiae deletion strains, locus YDL108W, strain KIN28, hits give low values 0.998 | S. cerevisiae deletion strains, locus YDL132W, strain cdc53, hits give low values 0.993 | S. cerevisiae deletion strains, locus YDL214C, strain PRR2, hits give low values 0.965 | S. cerevisiae deletion strains, locus YDR052C, strain DBF4, hits give low values 1 | S. cerevisiae deletion strains, locus YDR054C, strain cdc34, hits give low values 0.99 | S. cerevisiae deletion strains, locus YDR226W, strain ADK1, hits give low values 1 | S. cerevisiae deletion strains, locus YDR477W, strain SNF1, hits give low values 0.982 | S. cerevisiae deletion strains, locus YER123W, strain YCK3, hits give low values 0.929 | S. cerevisiae deletion strains, locus YER133W, strain GLC7, hits give low values 0.985 | S. cerevisiae deletion strains, locus YFL009W, strain cdc4, hits give low values 1.01 | S. cerevisiae deletion strains, locus YFL029C, strain CAK1, hits give low values 1 | S. cerevisiae deletion strains, locus YFR003C, strain YPI1, hits give low values 0.998 | S. cerevisiae deletion strains, locus YFR019W, strain FAB1, hits give low values 0.941 | S. cerevisiae deletion strains, locus YFR028C, strain CDC14, hits give low values 0.996 | S. cerevisiae deletion strains, locus YGR040W, strain KSS1, hits give low values 0.962 | S. cerevisiae deletion strains, locus YGR052W, strain FMP48, hits give low values 1.1 | S. cerevisiae deletion strains, locus YGR092W, strain DBF2, hits give low values 0.988 | [2] 1 | S. cerevisiae deletion strains, locus YHR079C, strain IRE1, hits give low values 0.971 | S. cerevisiae deletion strains, locus YHR082C, strain KSP1, hits give low values 1.04 | S. cerevisiae deletion strains, locus YHR205W, strain SCH9, hits give low values 0.94 | S. cerevisiae deletion strains, locus YIL147C, strain SLN1, hits give low values 1 | S. cerevisiae deletion strains, locus YJL095W, strain BCK1, hits give low values 0.974 | S. cerevisiae deletion strains, locus YJL128C, strain PBS2, hits give low values 0.974 | S. cerevisiae deletion strains, locus YJL157C, strain FAR1, hits give low values 0.976 | S. cerevisiae deletion strains, locus YJR016C, strain ILV3, hits give low values 0.988 | S. cerevisiae deletion strains, locus YJR066W, strain TOR1 (second series), hits give low values 0.958 | S. cerevisiae deletion strains, locus YJR066W, strain TOR1, hits give low values 1.07 | S. cerevisiae deletion strains, locus YKL048C, strain ELM1, hits give low values 0.984 | S. cerevisiae deletion strains, locus YKL067W, strain YNK1, hits give low values 0.955 | S. cerevisiae deletion strains, locus YKL101W, strain HSL1, hits give low values 0.984 | S. cerevisiae deletion strains, locus YKL193C, strain SDS22, hits give low values 1 | S. cerevisiae deletion strains, locus YKL203C, strain TOR2, hits give low values 1.01 | S. cerevisiae deletion strains, locus YLR113W, strain HOG1, hits give low values 0.96 | S. cerevisiae deletion strains, locus YLR133W, strain CKI1, hits give low values 0.971 | S. cerevisiae deletion strains, locus YLR403W, strain SFP1, hits give low values 0.966 | S. cerevisiae deletion strains, locus YML070W, strain DAK1, hits give low values 0.953 | S. cerevisiae deletion strains, locus YMR001C, strain CDC5, hits give low values 1 | S. cerevisiae deletion strains, locus YMR205C, strain PFK2 (second series), hits give low values 0.981 | S. cerevisiae deletion strains, locus YMR277W, strain FCP1, hits give low values 1.01 | S. cerevisiae deletion strains, locus YNL006W, strain LST8, hits give low values 1.02 | S. cerevisiae deletion strains, locus YNL020C, strain ARK1, hits give low values 0.982 | S. cerevisiae deletion strains, locus YNL161W, strain CBK1, hits give low values 1 | S. cerevisiae deletion strains, locus YNL183C, strain NPR1, hits give low values 0.984 | S. cerevisiae deletion strains, locus YNL207W, strain RIO2, hits give low values 1 | S. cerevisiae deletion strains, locus YNL222W, strain SSU72, hits give low values 1.01 | S. cerevisiae deletion strains, locus YNL307C, strain MCK1 (second series), hits give low values 0.963 | S. cerevisiae deletion strains, locus YOL078W, strain AVO1, hits give low values 1.01 | S. cerevisiae deletion strains, locus YOL136C, strain PFK27, hits give low values 0.964 | S. cerevisiae deletion strains, locus YOR061W, strain CKA2, hits give low values 1 | S. cerevisiae deletion strains, locus YOR119C, strain RIO1, hits give low values 1.1 | S. cerevisiae deletion strains, locus YOR231W, strain MKK1, hits give low values 0.981 | S. cerevisiae deletion strains, locus YOR329C, strain SCD5, hits give low values 1.01 | S. cerevisiae deletion strains, locus YPL031C, strain PHO85, hits give low values 0.981 | S. cerevisiae deletion strains, locus YPL153C, strain RAD53, hits give low values 0.975 | S. cerevisiae deletion strains, locus YPL204W, strain HRR25, hits give low values 0.951 | S. cerevisiae deletion strains, locus YPL209C, strain IPL1, hits give low values 1.01 | S. cerevisiae deletion strains, locus YPL256C, strain CLN2, hits give low values 0.958 | S. cerevisiae deletion strains, locus YPR025C, strain CCL1, hits give low values 1 | S. cerevisiae deletion strains, locus YPR106W, strain ISR1, hits give low values 0.996 | S. cerevisiae deletion strains, locus YPR111W, strain DBF20, hits give low values 0.977 | S. cerevisiae deletion strains, strain NNK1, hits give low values 0.998 | S. cerevisiae deletion strains, strain TSCII, hits give low values 1
